# Measured values taken from the supplement of paper PMC8728848.
# About 410 targets per protein were measured; listed, in parts, are those with the strongest signals and a random draw of the rest.
# B1: Gal-9-hFc (Mus musculus), O08573-2 (protein)
# chain: MALFSAQSPYINPIIPFTGPIQGGLQEGLQVTLQGTTKSFAQRFVVNFQNSFNGNDIAFHFNPRFEEGGYVVCNTKQNGQWGPEERKMQMPFQKGMPFELCFLVQRSEFKVMVNKKFFVQYQHRVPYHLVDTIAVSGCLKLSFITFQTQNFRPAHQAPMAQTTIHMVHSTPGQMFSTPGIPPVVYPTPAYTIPFYTPIPNGLYPSKSIMISGNVLPDATRFHINLRCGGDIAFHLNPRFNENAVVRNTQINNSWGQEERSLLGRMPFSRGQSFSVWIICEGHCFKVAVNGQHMCEYYHRLKNLQDINTLEVAGDIQLTHVQT
# Columns and labels:
# Assay in all cases: glycan array binding signal (z-score within array); higher = stronger binding
# Settings in all cases: glycan notation: IUPAC condensed, linker removed
# [1] = target: Fuc(a1-2)Gal(b1-3)GalNAc(b1-3)Gal(a1-4)Gal(b1-4)Glc
# Outline: (§1)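 Glycan array data were curated from 3228 arrays in the Consortium for Functional Glycomics database and kept only where the protein sequence was available. Glycan names were converted to IUPAC-condensed notation, and columns mapping to the same glycan were averaged. The binding signal is a within-array Z-score, averaged across arrays of the same protein sequence at different concentrations or buffers and across linkers. Negative Z-scores can be read as non-binding.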
# [2] = target: Fuc(a1-2)[Gal(a1-3)]Gal(b1-4)GlcNAc(b1-2)Man(a1-3)[Fuc(a1-2)[Gal(a1-3)]Gal(b1-4)GlcNAc(b1-2)Man(a1-6)]Man(b1-4)GlcNAc(b1-4)GlcNAc
# Outline: as §1
# [3] = target: Fuc(a1-2)[Gal(a1-3)]Gal(b1-4)GlcNAc(b1-3)[Fuc(a1-2)[Gal(a1-3)]Gal(b1-4)GlcNAc(b1-6)]GalNAc
# Outline: as §1
# [4] = target: Fuc(a1-2)[Gal(a1-3)]Gal(b1-4)GlcNAc(b1-6)GalNAc
# Outline: as §1
# [5] = target: Fuc(a1-2)[GalNAc(a1-3)]Gal(b1-4)[Fuc(a1-3)]GlcNAc
# Outline: as §1
# [6] = target: Fuc(a1-3)[Gal(b1-4)]GlcNAc(b1-6)GalNAc
# Outline: as §1
# [7] = target: Fuc(a1-3)[Gal3S(b1-4)]Glc
# Outline: as §1
# [8] = target: Gal(a1-3)Gal(b1-4)[Fuc(a1-3)]GlcNAc(b1-2)Man(a1-3)[Gal(a1-3)Gal(b1-4)[Fuc(a1-3)]GlcNAc(b1-2)Man(a1-6)]Man(b1-4)GlcNAc(b1-4)GlcNAc
# Outline: as §1
# Gal(a1-4)GlcNAc = target: Gal(a1-4)GlcNAc
# Outline: as §1
# Gal(b1-3)Gal = target: Gal(b1-3)Gal
# Outline: as §1
# [9] = target: Gal(b1-3)GlcNAc(a1-3)Gal(b1-4)GlcNAc
# Outline: as §1
# Gal(b1-3)GlcNAc(b1-2)Man = target: Gal(b1-3)GlcNAc(b1-2)Man
# Outline: as §1
# [10] = target: Gal(b1-3)GlcNAc(b1-3)Gal(b1-3)GlcNAc
# Outline: as §1
# [11] = target: Gal(b1-3)[Neu5Ac(a2-6)]GalNAc
# Outline: as §1
# [12] = target: Gal(b1-3)[Neu5Ac(a2-6)]GlcNAc(b1-4)Gal(b1-4)Glc
# Outline: as §1
# Gal(b1-4)Gal = target: Gal(b1-4)Gal
# Outline: as §1
# Gal(b1-4)GlcNAc = target: Gal(b1-4)GlcNAc
# Outline: as §1
# [13] = target: Gal(b1-4)GlcNAc(b1-3)Gal(b1-4)GlcNAc(b1-2)Man(a1-3)[Gal(b1-4)GlcNAc(b1-3)Gal(b1-4)GlcNAc(b1-2)Man(a1-6)]Man(b1-4)GlcNAc(b1-4)GlcNAc
# Outline: as §1
# [14] = target: Gal(b1-4)GlcNAc(b1-3)Gal(b1-4)GlcNAc(b1-2)[Gal(b1-4)GlcNAc(b1-3)Gal(b1-4)GlcNAc(b1-6)]Man(a1-6)[Gal(b1-4)GlcNAc(b1-3)Gal(b1-4)GlcNAc(b1-2)Man(a1-3)]Man(b1-4)GlcNAc(b1-4)GlcNAc
# Outline: as §1
# [15] = target: Gal(b1-4)GlcNAc(b1-3)Gal(b1-4)GlcNAc(b1-3)GalNAc
# Outline: as §1
# [16] = target: Gal(b1-4)GlcNAc(b1-3)[GlcNAc(b1-6)]Gal(b1-4)GlcNAc
# Outline: as §1
# Gal3S(b1-4)Glc6S = target: Gal3S(b1-4)Glc6S
# Outline: as §1
# [17] = target: Gal3S(b1-4)[Fuc(a1-3)]GlcNAc6S
# Outline: as §1
# Gal6P(b1-4)GlcNAc = target: Gal6P(b1-4)GlcNAc
# Outline: as §1
# GalNAc(b1-4)GlcNAc = target: GalNAc(b1-4)GlcNAc
# Outline: as §1
# GalNAc4S6S(b1-4)GlcNAc = target: GalNAc4S6S(b1-4)GlcNAc
# Outline: as §1
# Glc(a1-6)Glc(a1-6)Glc = target: Glc(a1-6)Glc(a1-6)Glc
# Outline: as §1
# [18] = target: GlcNAc(b1-2)[GlcNAc(b1-4)]Man(a1-3)[GlcNAc(b1-4)][GlcNAc(b1-2)Man(a1-6)]Man(b1-4)GlcNAc(b1-4)GlcNAc
# Outline: as §1
# [19] = target: GlcNAc(b1-3)Gal(b1-4)GlcNAc(b1-3)Gal(b1-4)GlcNAc(b1-2)Man(a1-3)[GlcNAc(b1-3)Gal(b1-4)GlcNAc(b1-3)Gal(b1-4)GlcNAc(b1-2)Man(a1-6)]Man(b1-4)GlcNAc(b1-4)GlcNAc
# Outline: as §1
# [20] = target: GlcNAc(b1-3)Gal(b1-4)GlcNAc(b1-3)Gal(b1-4)GlcNAc(b1-3)Gal(b1-4)GlcNAc(b1-3)Gal(b1-4)GlcNAc(b1-2)Man(a1-3)[GlcNAc(b1-3)Gal(b1-4)GlcNAc(b1-3)Gal(b1-4)GlcNAc(b1-3)Gal(b1-4)GlcNAc(b1-3)Gal(b1-4)GlcNAc(b1-2)Man(a1-6)]Man(b1-4)GlcNAc(b1-4)GlcNAc
# Outline: as §1
binder,measurement,setting,value
B1,glycan array binding signal (z-score),[1],-0.29
same,glycan array binding signal (z-score),[2],1.3
same,glycan array binding signal (z-score),[3],4.4
same,glycan array binding signal (z-score),[4],0.473
same,glycan array binding signal (z-score),[5],-0.286
same,glycan array binding signal (z-score),[6],0.042
same,glycan array binding signal (z-score),[7],-0.196
same,glycan array binding signal (z-score),[8],-0.043
same,glycan array binding signal (z-score),Gal(a1-4)GlcNAc,-0.452
same,glycan array binding signal (z-score),Gal(b1-3)Gal,0.036
same,glycan array binding signal (z-score),[9],-0.259
same,glycan array binding signal (z-score),Gal(b1-3)GlcNAc(b1-2)Man,-0.243
same,glycan array binding signal (z-score),[10],0.085
same,glycan array binding signal (z-score),[11],0.317
same,glycan array binding signal (z-score),[12],-0.501
same,glycan array binding signal (z-score),Gal(b1-4)Gal,0.307
same,glycan array binding signal (z-score),Gal(b1-4)GlcNAc,-0.167
same,glycan array binding signal (z-score),[13],1.94
same,glycan array binding signal (z-score),[14],3.74
same,glycan array binding signal (z-score),[15],0.354
same,glycan array binding signal (z-score),[16],2.07
same,glycan array binding signal (z-score),Gal3S(b1-4)Glc6S,4.35
same,glycan array binding signal (z-score),[17],3.57
same,glycan array binding signal (z-score),Gal6P(b1-4)GlcNAc,-0.364
same,glycan array binding signal (z-score),GalNAc(b1-4)GlcNAc,-0.176
same,glycan array binding signal (z-score),GalNAc4S6S(b1-4)GlcNAc,-0.079
same,glycan array binding signal (z-score),Glc(a1-6)Glc(a1-6)Glc,0.138
same,glycan array binding signal (z-score),[18],2.04
same,glycan array binding signal (z-score),[19],0.436
same,glycan array binding signal (z-score),[20],-0.207
